From PubChem BioAssay
TDP1 cell CPT – growth inhibition of DT40 Tdp1-/-;hTDP1 cells with camptothecin (screen for TDP1 inhibitors); chicken DT40 Tdp1-/-;hTDP1 cells + 20 nM CPT, ATP luminescence, 48 h; Potency, µM (series often up to 46.2 µM), inactives show at the highest dose activity change, negative = growth inhibition, actives largely listed as inhibitors; 420,000 compounds, 12% hits; AID 686979; note: potency is the fitted concentration of half-maximal effect; % is set by controls: 0 for no effect and ±100 for the full control effect; nearly all actives have a fitted effect of over 55% in size
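Cell growth measured by CellTiter-Glo luminescence after a minimum 48 h, 37 C compound exposure with 20 nM CPT in Tdp1-knockout DT40 cells stably expressing hTDP1, seeded 400/well; qHTS titration format.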
ASM inhibitor – blocks human secretory acid sphingomyelinase; P17405; placental ASM, HMU-PC fluorogenic substrate, 60 min; Potency, µM (highest dose often 57.5 µM), inactives show at the top dose activity change, negative = inhibition, hits mostly inhibitors; 340,000 compounds, 0.006% hits; AID 504937; note: potency is the fitted concentration of half-maximal effect
Target sequence (P17405 47-631 limits assumed): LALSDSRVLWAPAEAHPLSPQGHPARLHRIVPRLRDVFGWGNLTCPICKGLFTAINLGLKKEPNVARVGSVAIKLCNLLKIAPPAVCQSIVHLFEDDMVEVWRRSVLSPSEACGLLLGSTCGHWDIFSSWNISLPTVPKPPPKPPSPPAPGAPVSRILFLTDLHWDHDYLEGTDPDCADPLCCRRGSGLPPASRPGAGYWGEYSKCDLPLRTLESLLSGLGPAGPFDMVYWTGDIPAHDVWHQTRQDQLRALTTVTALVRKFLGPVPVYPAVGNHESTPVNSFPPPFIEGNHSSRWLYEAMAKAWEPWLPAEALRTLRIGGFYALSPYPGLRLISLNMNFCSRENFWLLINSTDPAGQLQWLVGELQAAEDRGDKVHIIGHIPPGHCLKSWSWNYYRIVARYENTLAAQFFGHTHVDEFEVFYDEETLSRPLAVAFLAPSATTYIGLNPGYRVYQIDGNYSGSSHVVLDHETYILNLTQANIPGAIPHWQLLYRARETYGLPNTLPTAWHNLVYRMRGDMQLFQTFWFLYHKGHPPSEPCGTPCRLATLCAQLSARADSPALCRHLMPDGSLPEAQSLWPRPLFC
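Steps: dispense placental human ASM, pin compound, wait 10 min at room temperature, add HMU-PC0 substrate at 9 uM final, incubate 60 min at 37 °C, add stop solution raising pH to 10, read fluorescence.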
IL1B secr inh – blocks inflammasome-driven IL-1 beta release; THP-1 LPS/ATP IL-1B secretion, AlphaLISA, 16 h; active compounds read low; activity change, % at 57.5 µM; 360,000 compounds, 4.7% hits; in the data active = activity change below about -50%; inconclusive = mostly about -30% to -49%; note: % is set by controls: 0 for no effect and ±100 for the full control effect
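Secreted IL-1B measured by AlphaLISA bead assay after 16 h compound exposure of THP-1 cells; compounds (final up to 57.5 uM) added 1 h before LPS (250 ng/mL) and ATP (1.25 mM) stimulation; lower signal means less secretion.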
HepG2 tox – counter-screen for TGF-b inhibitors: cytotoxicity in HepG2 cells; HepG2 CAGA-GFP viability, ATP luminescence, 18 h; Potency, µM (series often up to 46.1 µM), without a hit: at the top dose activity change, negative = cytotoxicity, actives largely listed as cytotoxic; 410,000 compounds, 0.76% hits; AID 588856; note: potency is the fitted concentration of half-maximal effect
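CellTiter-Glo luminescence gave cytotoxicity after 18 hours at 37 degrees C. The cells were HepG2 CAGA-GFP in 1% FBS DMEM, stimulated with 500 pg/mL TGF-beta after compound addition. %Activity was normalised to no-cell wells (complete cell-killing) and DMSO (no toxicity), and curves were fitted and classified.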
TGFb SMAD3 inh – blocks TGF-b signaling; Potency, µM (doses to about 46.1 µM), inactives show at the highest dose activity, negative = inhibition, usual class: inhibitors; HepG2 CAGA-GFP TGF-b/SMAD3 reporter, GFP fluorescence, 18 h; TGF-beta stimulated, 500 pg/mL final; 410,000 compounds, 1.2% hits; AID 588855; note: potency is the fitted concentration of half-maximal effect; % is set by controls: 0 for no effect and ±100 for the full control effect; nearly all actives have a fitted effect of over 65% in size
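Cell-based qHTS in HEPG2 carrying a CAGA-GFP Smad reporter; compounds added before 500 pg/mL final TGF-beta, 18 h incubation at 37 degrees C, GFP fluorescence quantified per cell by imaging cytometry.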
TDP1 cell noCPT – qHTS for Inhibitors of human tyrosyl-DNA phosphodiesterase 1 (TDP1): qHTS in cells in absence of CPT. DT40 Tdp1-/- hTDP1 cells, no CPT, ATP luminescence, 48 h. Potency, µM (series often up to 46.2 µM), without a hit: at the top dose activity change, negative = growth inhibition, actives largely listed as inhibitors. 420,000 compounds, 15% hits. AID 686978, 2013; note: potency is the fitted concentration of half-maximal effect; % is set by controls: 0 for no effect and ±100 for the full control effect; nearly all actives have a fitted effect of over 55% in size
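Chicken DT40 Tdp1-/- cells complemented with human TDP1, screened without camptothecin (DMSO vehicle only), 400 cells/well. Compounds pin-transferred, cells incubated at 37 °C for at least 48 hr. Growth read as ATP-dependent luminescence (CellTiter-Glo, 30 min at RT).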
Starred values were filed as active, the others as inactive; ? = inconclusive; . = not tested or not shown; ! = not confirmed by another sample. In the library only some 19% were active in any assay of this set; here they are far more common. Unless noted, calls come from the whole dose curve; as a rule, active = well fitted curve in the direction sought with a large enough effect; inconclusive = small, poorly fitted or top-dose-only effect, or another doubt; inactive = no such curve, though single readings can be large; an effect the other way counts as inactive or inconclusive.

SMILES	TDP1 cell CPT	ASM inhibitor	IL1B secr inh	HepG2 tox	TGFb SMAD3 inh	TDP1 cell noCPT
c1ccc(-c2nc(-c3ccccn3)nc(-c3ccccn3)n2)nc1	?	1%	-14	-44%	-27%	15µM*
COc1cc(NC(=O)COc2ccc(-n3cnnn3)cc2)cc(OC)c1OC	23µM*	-2%	-10	-9%	-5%	?
CN(C)CCNC(=O)Nc1ccc([N+](=O)[O-])cc1	-2%	2%	45	-7%	1%	2%
Cc1ccc(Nc2nc(Nc3ccc(Cl)cc3)nc(N3CCOCC3)n2)cc1	11µM*	.	.	-28%	6%	18µM*
CCCCNC(=O)c1nc(C2CCN(S(=O)(=O)c3ccccc3)CC2)oc1-c1cccc(C(F)(F)F)c1	?	.	-24	5%	1%	-19%
CCN(CC)C(=O)[C@H]1CC(CC(=O)NCCC2=CCCCC2)C(=O)N2CCc3c([nH]c4ccccc34)[C@]12C (stereo partly drawn)	23µM*	-3%	-16	-20%	?	23µM*
Oc1ccc(C[C@H]2CNC(=S)N2C[C@H]2CCCN2C[C@H](Cc2ccccc2)N2C[C@H](Cc3ccccc3)N(CC3CCCCC3)C2=S)cc1	?	.	-1	.	.	13µM*
CC1=C(C(=O)N2CCCCCC2)CC(CC(=O)NCc2cccs2)C(=O)N1CCC1=CCCCC1 (stereo not drawn)	16µM*	.	0	.	.	23µM*
O=C(NCCN1C(=O)S/C(=C\c2ccc(OC(F)F)cc2)C1=O)c1cnccn1	1.8µM*	-1%	?	-13%	-23%	2.1µM*
Cc1cccc2sc(N(Cc3cccnc3)C(=O)Cc3ccccc3)nc12	-23%	.	.	-21%	13µM*	-26%
CCN(CC)c1ccc2cc(-c3nc(-c4cccs4)no3)c(=O)oc2c1	?	.	.	-4%	63%	?
C/C(=N\NC(=O)c1cc(C)nc2ccccc12)c1ccncc1	-22%	-4%	37	-5%	0%	5%
Cc1ccc(CNC(=O)CCc2c(C)c3ccc(O)c(C)c3oc2=O)cc1	-5%	.	.	-13%	0%	-2%
Cc1ccc2c(c1)N(C(=O)N1CCC(C(=O)NCc3ccco3)CC1)CC(C)O2 (stereo not drawn)	?	.	.	-19%	-25%	?
CCc1cc2c(cc3c(=O)n(CCCC(=O)NCc4ccccc4Cl)nc(CC)n32)s1	?	.	.	4%	-25%	23µM*
CCc1nnc(NC(=O)CSc2nnc(CNc3ccc(F)cc3)n2C2CCCCC2)s1	1%	-1%	-3	-23%	-6%	-1%
CN1CC(=O)N2Cc3[nH]c4ccccc4c3C[C@H]2C1=O	7%	-1%	-6	-28%	-9%	-11%
O=C(O)C1CCC(Cn2c(SCc3cc(=O)n4ccccc4n3)nc3ccsc3c2=O)CC1 (stereo not drawn)	-14%	-1%	39	6%	17%	?
Clc1ccc(CN2CCN(c3ncnc4sc5c(c34)CCCC5)CC2)cc1Cl	21µM*	.	.	-15%	0%	23µM*
S=C(NCc1cccnc1)Nc1ccc(Cl)c(Cl)c1	-19%	2%	-58*	-16%	?	?
Cc1ccc(OCc2nnc(SCC(=O)C(C)(C)C)n2Cc2ccco2)cc1	?	-13%	-10	0%	9%	16µM*
CS(=O)(=O)N(Cc1ccc(Cl)cc1)c1ccc(C(=O)Nc2cccnc2)cc1	-17%	-11%	0	-22%	28%	-29%
CCOC(=O)CNC(=S)N(Cc1ccccc1)Cc1cccs1	0%	3%	-5	-5%	-14%	-2%
CCC1Nc2ncnc(N3CCc4ccccc4C3)c2N(Cc2ccc(Cl)cc2)C1=O (stereo not drawn)	21µM*	0%	-14	14%	?	?
COC(=O)CN1C(=O)[C@H]2[C@@H](/C=C/c3ccccc3)N3C(=O)CN(Cc4ccccc4)C(=O)[C@@]3(C)[C@H]2C1=O	-26%	6%	11	-1%	-2%	-22%
SMILES	TDP1 cell CPT	ASM inhibitor	IL1B secr inh	HepG2 tox	TGFb SMAD3 inh	TDP1 cell noCPT
COc1ccc(-c2csc(NC(=O)c3ccc(S(=O)(=O)N4CCc5ccccc5C4)cc3)n2)cc1	-13%	0%	14	9%	6%	?
O=C1N(C2CCCC2)C[C@@H]2C[C@@H](c3cn[nH]c3-c3ccc(Cl)cc3)N3CCC[C@@]123	?	-1%	-64*	0%	?	?
COc1ccc(NS(=O)(=O)c2cc(NC(=O)c3ccccn3)ccc2OC)cc1Br	?	-14%	-56*	-13%	-24%	-4%
Cc1nnc2ccc(Oc3ccc(-c4ccccc4)cc3)nn12	13µM*	-10%	-6	-27%	-5%	?
COc1ccc(S(=O)(=O)NCC(c2cccnc2)N2CCN(c3ccccc3)CC2)cc1C (stereo not drawn)	?	-1%	-5	-13%	?	?
COc1cc(OC)c(S(=O)(=O)Nc2ccccc2N2CCOCC2)cc1NC(C)=O	-2%	5%	5	-8%	11%	-11%
Cc1cc(C)c(S(=O)(=O)NCC(c2ccco2)N2CCN(c3ccccc3)CC2)c(C)c1 (stereo not drawn)	23µM*	.	.	-22%	-7%	26µM*
COc1ccc(Nc2nc3ccccc3nc2NS(=O)(=O)c2cccs2)c(OC)c1	-23%	28%	0	2%	1%	-18%
COc1ccc(-c2cc(C)no2)cc1S(=O)(=O)NCc1ccc(OC(C)C)cc1	?	-4%	49	-3%	0%	18µM*!
COc1ccc(C2C3=C(COC3=O)Oc3cc4c(cc32)OCO4)cc1OC (stereo not drawn)	1.8µM*	-1%	9	-17%	0%	1.5µM*
COCCn1c(SCC(=O)NNC(=O)c2cc(Cl)ccc2OC)nnc1-c1ccncc1	-13%	11%	-11	-8%	-3%	-12%
NC(=O)c1ccc(NC(=O)COc2coc(CN3CCc4ccccc4C3)cc2=O)cc1	?	0%	7	-45%	1%	-23%
Cc1ccc(NC(=O)c2sc3ncn(CC(=O)N4CCN(c5ccccn5)CC4)c(=O)c3c2C)cc1Cl	?	-22%	17	-62%	?	15µM*
Cc1cc([N+](=O)[O-])nn1CCC(=O)Nc1nccs1	0%	-2%	13	-9%	-7%	6%
